# From PubChem BioAssay
# Activity calls are given as the source filed them.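 Rule for the calls: active = inhibition above 50%; inactive = the rest.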
# Assay: HepG2 cytotoxicity, primary screen, cytotoxicity control for P. falciparum antimalarial project, cell-based, ATP luminescence (AID 2303);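 note: 0% = DMSO wells and 100% = digitonin-killed cells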
# Conditions: HepG2 viability, 24-48 h, at 10 µM, hits give high values
row,SMILES,inhibition
1,COc1ccc(Cl)cc1N1CCN(CCCNC(=O)c2ccc(-c3nc4cc(Cl)c(F)cc4[nH]3)c(F)c2)CC1,21% (inactive)
2,c1ccc2c(c1)CN(Cc1cc3ccccc3[nH]1)CC1(CCN(Cc3c[nH]c4cnccc34)CC1)O2,27% (inactive)
3,Oc1ccc(CCNc2nc(NCCCOc3cccc(CN4CCCCC4)c3Cl)nc(N3CCNCC3)n2)cc1,26% (inactive)
4,O=C(CC1CCCC1)Nc1ccc2c(c1)CCC2,-1% (inactive)
5,CCN1CCN(C(=O)NC(C(=O)N(C)Cc2ccc(-c3ccc(C(F)(F)F)cc3)cc2)c2cccs2)C(=O)C1=O (configuration not stated),-5% (inactive)
6,Oc1c(CN2CCC(Cc3ccccc3)CC2)cc(Cl)c2cccnc12,49% (inactive)
7,C=C[C@]1(C)C[C@@H](OC(=O)NC(=O)CCCS(=O)(=O)c2nnc(C)s2)[C@]2(C)[C@H](C)CC[C@]3(CCC(=O)[C@H]32)[C@@H](C)[C@@H]1O,-9% (inactive)
8,COc1c(C2CCN(CCCCNC(=O)c3ccc(-c4ccc(C(=O)C(F)(F)F)cc4)cc3)CC2)ccc2c1CCCC2,99% (active)
9,O=C(NC1CCCc2ccccc21)C1CCCN(C(=O)c2ccc(O)c(-c3ccc(Cl)c(Cl)c3)c2)C1 (configuration not stated),-3% (inactive)
10,CC(=O)Nc1ncc(C(=O)Nc2cccc(-c3cccc(-c4nc5ccccc5[nH]4)c3)c2)s1,16% (inactive)
11,CCN(CC)C(=O)C1CCCN(C(=O)Nc2cc(C(F)(F)F)cc(C(F)(F)F)c2)C1 (configuration not stated),0% (inactive)
12,CCC(C)NS(=O)(=O)c1ccc2nc(Nc3ccc(C)cc3)n([C@H](C)C(C)(C)C)c2c1 (some centres not stated),2% (inactive)
